The values that follow come from ChEMBL document CHEMBL1961873, “Compounds: GSK PKIS; Assays: Nanosyn kinase panel” (2012).

“And” between values parts separate entries of the source, which are not always exact repeats. Equal entries are not always repeated.

Platelet-derived growth factor receptor beta (Homo sapiens), sequence (P09619 whole entry): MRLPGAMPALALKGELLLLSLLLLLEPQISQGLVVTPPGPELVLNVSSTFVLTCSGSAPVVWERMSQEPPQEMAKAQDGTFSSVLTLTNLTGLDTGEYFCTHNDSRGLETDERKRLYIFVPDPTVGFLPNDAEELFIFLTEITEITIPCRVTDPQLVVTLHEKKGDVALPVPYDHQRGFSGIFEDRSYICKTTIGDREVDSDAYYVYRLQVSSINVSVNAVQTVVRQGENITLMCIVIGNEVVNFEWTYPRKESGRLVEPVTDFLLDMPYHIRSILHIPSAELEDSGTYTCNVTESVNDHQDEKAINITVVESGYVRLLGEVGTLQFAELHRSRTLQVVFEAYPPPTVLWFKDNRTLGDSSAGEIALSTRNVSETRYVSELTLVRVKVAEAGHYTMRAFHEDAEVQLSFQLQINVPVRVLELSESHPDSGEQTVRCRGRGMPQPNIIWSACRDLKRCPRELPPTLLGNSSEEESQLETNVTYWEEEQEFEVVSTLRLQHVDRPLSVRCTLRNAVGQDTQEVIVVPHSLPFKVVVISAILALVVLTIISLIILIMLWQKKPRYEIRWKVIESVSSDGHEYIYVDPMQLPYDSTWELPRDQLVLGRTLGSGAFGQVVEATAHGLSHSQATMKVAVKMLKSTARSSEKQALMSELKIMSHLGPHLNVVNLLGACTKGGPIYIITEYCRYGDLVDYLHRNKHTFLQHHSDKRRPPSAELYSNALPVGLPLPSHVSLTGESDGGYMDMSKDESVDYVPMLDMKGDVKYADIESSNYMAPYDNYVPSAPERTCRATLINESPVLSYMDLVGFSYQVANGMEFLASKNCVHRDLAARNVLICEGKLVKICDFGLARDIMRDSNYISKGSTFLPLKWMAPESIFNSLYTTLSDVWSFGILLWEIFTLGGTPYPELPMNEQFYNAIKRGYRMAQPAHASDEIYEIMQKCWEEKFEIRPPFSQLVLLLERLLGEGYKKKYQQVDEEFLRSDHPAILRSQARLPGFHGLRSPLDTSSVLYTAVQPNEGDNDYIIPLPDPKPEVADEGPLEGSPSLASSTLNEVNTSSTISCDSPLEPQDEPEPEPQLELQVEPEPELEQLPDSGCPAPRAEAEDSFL

The experiment addresses Platelet-derived growth factor receptor beta (Homo sapiens) (UniProt P09619). Particulars: at 1 µM.
For orientation: inhibition means the change of the read-out against control, counted positive when it falls. Low values mean a response near the control, high ones a response far below the control. `COc1ccc(Nc2ncc(-c3ccccc3)o2)cc1OC` registered an inhibition of 68%.
`CCS(=O)(=O)c1ccc(OC)c(Nc2ncc(-c3cccc(C(C)=O)c3)o2)c1`: the inhibition was 84.3%.
In the case of `CS(=O)(=O)Nc1ccc(-c2ccc3c(NC(=O)C4CC4)n[nH]c3c2)cc1`, the inhibition was 8.42%.
Regarding `CS(=O)(=O)CCNCc1ccoc1-c1ccc2ncnc(Nc3ccc(OCc4ccccc4)cc3)c2c1`, the inhibition stood at 5.15%.
Take `NS(=O)(=O)c1ccc(N/N=C2\C(=O)Nc3ccc(C(=O)NCc4ccncc4)cc32)cc1`: the inhibition stood at 85.3%.
`CN1CCC(C(=O)Nc2n[nH]c3nc(-c4ccc(O)cc4)c(Br)cc23)CC1`: the inhibition is 22.6% and 17.3%.
For `CN1CCN(Cc2ccc(-c3cc4ncnc(Nc5ccc(OCc6cccc(F)c6)c(Cl)c5)c4s3)o2)CC1`, the inhibition was 6.41% and 13%.
Compound `COc1cc2c(cc1Nc1nc(Nc3cccc(F)c3C(N)=O)c3cc[nH]c3n1)N(C(=O)CN1CCN(C(C)C)CC1)CC2` returned an inhibition of 5.17%.
Compound `COc1cccc(-n2ncc3c(N/N=C/c4ccc(C(=O)NCCN(C)C)cc4)ncnc32)c1` returned an inhibition of 77.6%.
As to `CN(c1ccc(NC(=O)NCCN2CCOCC2)cc1)c1ccnc(Nc2ccc(CS(C)(=O)=O)cc2)n1`, the inhibition came to 77.1%.
Compound `Cc1nnc(-c2cccc(-c3ccc(C(=O)NCC4CC4)cc3)c2)o1` displayed an inhibition of 8.15%.
On to `Cc1cc(O)cc(C)c1/C=C/c1cncc(C(N)=O)c1`, for which the inhibition was determined as 42%.
In the case of `FC(F)(F)CNc1nccc(-c2cnn3ncccc23)n1`, the inhibition is 3.09%.
`NC(=O)c1ccc2c(-c3ccnc(NCCCO)n3)c(-c3ccc(F)cc3)nn2c1` showed an inhibition of 18.2%.
In turn, `COc1ccc2ncn(-c3cc(O[C@H](C)c4ccccc4C(F)(F)F)c(C(N)=O)s3)c2c1` had an inhibition of 37.5%.
